# Assay outcomes from PubChem.
# GLP1R ag – qHTS of GLP-1 Receptor Agonists | Glucagon-like peptide 1 receptor (Homo sapiens), P43220 | HEK293 GLP-1R CRE-luciferase, luminescence, 4-6 h; cells express a hypersensitive GLP-1R form | Potency, µM (titrated, usually from 45.6 µM), without a hit: at the top dose activation, usual class: activators | hit rate 0.007% among 380,000 | AID 624172, 2012; also: potency is read from the fitted curve at half-maximal effect; % of control where 0% means no effect
# Target sequence (P43220 whole entry, looked up): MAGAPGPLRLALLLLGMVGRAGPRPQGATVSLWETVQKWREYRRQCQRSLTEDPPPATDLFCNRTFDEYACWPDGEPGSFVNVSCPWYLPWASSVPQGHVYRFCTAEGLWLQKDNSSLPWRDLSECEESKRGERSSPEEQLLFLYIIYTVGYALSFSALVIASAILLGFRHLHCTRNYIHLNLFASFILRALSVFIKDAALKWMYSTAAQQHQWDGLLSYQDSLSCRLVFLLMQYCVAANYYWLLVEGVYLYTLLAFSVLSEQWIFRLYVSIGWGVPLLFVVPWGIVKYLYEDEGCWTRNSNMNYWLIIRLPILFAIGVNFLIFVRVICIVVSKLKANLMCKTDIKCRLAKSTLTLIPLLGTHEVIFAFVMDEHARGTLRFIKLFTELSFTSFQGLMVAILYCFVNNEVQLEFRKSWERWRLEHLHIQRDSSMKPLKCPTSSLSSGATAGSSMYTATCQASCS
# KCNH2 3.1 inh – qHTS for Inhibitors of KCHN2 3.1: Mutant qHTS; activity change, % (tested at about 1.8 µM); U2OS KCNH2 3.1, thallium flux FluxOr; stronger effect = lower value; hit rate 0.95% among 340,000; AID 720553, 2013;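 active = maximum activity change below -70%; inconclusive = maximum activity change from -70% to -50%; inactive = maximum activity change above -50%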;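 also: thallium influx rate constant from kinetic fluorescence after stimulation buffer; % is scaled to controls: 0 for no effect and ±100 for the full control effect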
#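 FluxOr-based Tl+ influx in U2OS cells transduced with KCNH2 3.1 virus; rate constants normalized to DMSO controls.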
# GLP1R inv ag – qHTS of GLP-1 Receptor Inverse Agonists (Inhibition Mode); Potency, µM (top dose mostly 38.3 µM), inactives show top-dose activity change, negative = inhibition, actives largely listed as inhibitors; Glucagon-like peptide 1 receptor (Homo sapiens), P43220; HEK293 GLP-1R CRE-luciferase, luminescence, 24 h; GLP-1R form is constitutively active; hit rate 1.6% among 410,000; also: potency is read from the fitted curve at half-maximal effect; % is scaled to controls: 0 for no effect and ±100 for the full control effect; nearly all actives have a fitted effect of over 55% in size
#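 Luminescence readout: a drop in cAMP-driven luciferase signal flags inverse agonism at a constitutively active GLP-1R stably expressed in HEK293. Compound exposure lasted 24 hr at 37 deg C, 5% CO2.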
# GLS inh – qHTS for Inhibitors of Glutaminase (GLS); Glutaminase kidney isoform, mitochondrial (Homo sapiens), O94925; GLS enzymatic activity, qHTS titration; Potency, µM (doses to about 45.5 µM), without a hit: at the highest dose activity change, negative = inhibition, usual class: inhibitors; hit rate 0.21% among 410,000; AID 624170, 2012; also: potency is read from the fitted curve at half-maximal effect; % is scaled to controls: 0 for no effect and ±100 for the full control effect
#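 Compounds were pin-transferred onto hKGA, after which L-glutamine (1 mM solution) and a detection mix of glutamate oxidase, HRP and Amplex Red were added. Initial and 30 min RT fluorescence reads were collected.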
# hERG WT inh – qHTS for Inhibitors of KCHN2 3.1: Wildtype qHTS; activity change, % at 1.84 µM; hit rate 0.37% among 340,000; AID 720551, 2013; U2OS, BacMam KCNH2, thallium flux FluxOr; stronger effect = lower value;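 active = maximum activity change below -70%; inconclusive = maximum activity change between -70% and -50%; inactive = maximum activity change above -50%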; also: % is scaled to controls: 0 for no effect and ±100 for the full control effect
#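 U2OS cells were transduced with wild-type KCNH2 virus (2.03 x 10^8 / mL) for 4 h at room temperature, then cultured overnight at 37 C. Thallium flux was read with FluxOr dye. Rate constants were normalized to DMSO controls.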
# HEK293 tox – qHTS of GLP-1 Receptor Inverse Agonists: Cytotox Screen; HEK293 cAMP-luciferase reporter cells, luminescence, 24 h; hit rate 0.13% among 410,000; Potency, µM (highest dose often 38.3 µM), without a hit: top-dose activity change, negative = inhibition, actives largely listed as inhibitors;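 also: loss of luciferase light is scored as toxicity; potency is read from the fitted curve at half-maximal effect; % is scaled to controls: 0 for no effect and ±100 for the full control effect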
#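 To flag toxic compounds, the library was rerun on cells for 24 hr at 37 deg C and 5% CO2. Viability-linked luminescence was captured 12 min after adding luciferase detection reagent.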
# * hit, by the source's call; i = inactive; ? = inconclusive; nt = no result given. Shown are actives, neighbours in structure and some others; about 2.8% of the full set was active somewhere. Unless noted, calls follow the shape of the dose curve; as a rule, active = well fitted curve in the direction sought with a large enough effect; inconclusive = small, poorly fitted or top-dose-only effect, or another doubt; inactive = no such curve, though single readings can be large; an effect the other way counts as inactive or inconclusive.
SMILES,GLP1R ag,KCNH2 3.1 inh,GLP1R inv ag,GLS inh,hERG WT inh,HEK293 tox
Fc1ccc(-c2ccc3c(c2)C2CC3CCN2Cc2ccc3c(c2)OCO3)cc1 (configuration not stated),-1%,nt,?,-1%,-37,13%
O=C(NCc1ccccc1)C(CCc1ccccc1)n1c(=O)c(-c2cc3ccccc3[nH]2)nc2ccccc21 (configuration not stated),nt,nt,5.6µM*,nt,nt,455%
CN(C)CCNC(C(=O)Nc1cc(Cl)cc(Cl)c1)c1ccccc1 (configuration not stated),6%,-1,?,-9%,2,3%
Cc1ccc(NC(=O)c2cc(C)n(-c3cccc(C)c3)c2C)cc1,-2%,7,11µM*,-1%,-4,?
Cc1ccc(C(=O)N/C(=C\c2ccc(-c3ccccc3[N+](=O)[O-])o2)C(=O)NCCCN(C)C)cc1,18%,-28,?,-3%,-9,7%
CCCCCCOc1ccc(/C(C)=N/NC2=NCCN2)cc1[N+](=O)[O-],17%,-49,?,-5%,nt,?
CCOC(=O)c1c(C(F)(F)C(F)(F)C(F)(F)C(F)(F)F)n[nH]c1C,-1%,7,10µM*,-9%,31,?
O=C(c1ccc(=O)oc1)N1CCCc2ccccc21,-10%,4,-1%,16µM*,-9,6%
CCCN1CCC(=O)N([C@H](CSc2ccc(Br)cc2)c2ccccc2)CC1,12%,-116*,-15%,1%,-130*,-13%
COc1ccc(C2c3[nH]c4ccccc4c3CCN2Cc2cccn2-c2ncccn2)cc1C (configuration not stated),0%,-79*,?,3%,?,?
COc1cccc(-c2csc(N3CCN(C(=O)NC45CC6CC(CC(C6)C4)C5)CC3)n2)c1,-10%,4,5µM*,10%,-4,1%
O=C(Nc1ccccc1)c1cccc2c(=O)c3c([nH]c12)CCCC3,nt,nt,0%,-1%,nt,6%
OC(COC(c1ccc(F)cc1)c1ccc(F)cc1)CN1CCc2ccccc2C1 (configuration not stated),-1%,-110*,?,12%,-29,-8%
Cc1cc(C(=O)NNc2ccc(F)cc2F)no1,0%,-3,2.8µM*,2%,1,?
O=Cc1cccc(OC(=O)/C=C/c2ccco2)c1,-6%,5,54%,10µM*,1,?
N#C/C(=C\c1ccc(-c2ccc(S(=O)(=O)N3CCOCC3)cc2)o1)C(=O)NC1CC1,12%,9,60%,-12%,-1,1%
Cc1ccc(SC[C@H](Cc2ccccc2)N2CCN(CCc3ccccc3)CCC2=O)cc1,11%,-106*,13%,5%,-101*,10%
COc1ccc(N2CCN(C(=O)CSc3nnc(-c4cccnc4)n3-c3ccccc3)CC2)cc1,2%,-9,11µM*,35%,-6,8%
Cc1cccc(C(=O)N(C(=O)c2cccc(C)c2)N(C)C)c1,19%,4,?,4%,-1,5%
O=C(NCC1CCCO1)c1ccc2[nH]c3c(c2c1)CCCC3 (configuration not stated),0%,19,-7%,159%,-3,6%
CC1(C)CC(NS(=O)(=O)c2ccc3ccccc3c2)CC(C)(C)N1,4%,2,11µM*,0%,11,20%
Cc1csc(NC(=O)CSc2ncnc3c2cnn3-c2ccccc2Cl)n1,-16%,-18,?,-4%,7,-19%
